# Results filed as inconclusive are left out. Where a call stands in place of a potency, no number is given. Active and inactive are the calls of the source. Calls come from the whole dose curve; as a rule, active = well fitted inhibition curve with a large enough effect; inconclusive = small, poorly fitted or top-dose-only effect; inactive = flat fitted curve, though single readings scatter.
# System: CP194
# Assay: qHTS profiling for inhibitors of Plasmodium falciparum proliferation (AID 504749); note: nearly all actives have a fitted effect of over 60% in size
# Details: P. falciparum in erythrocytes, SYBR Green DNA, 72 h; series mostly up to 28.7 µM
# In short: (§1)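 Each compound contacts P. falciparum-infected red blood cells for 72 h at 37 C; lysis buffer (Tris, EDTA, saponin, Triton X, SYBR Green I) is added and fluorescence measured next morning; values normalized to controls.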
# Potency is the fitted concentration of half-maximal effect.
row,SMILES,Potency
1,C[C@](O)(CS(=O)(=O)c1ccc(F)cc1)C(=O)Nc1ccc(C#N)c(C(F)(F)F)c1,inactive
2,COP(=S)(OC)SCN1C(=O)c2ccccc2C1=O,inactive
3,C[C@]12CC[C@@H]3c4ccc(OC(=O)N(CCCl)CCCl)cc4CC[C@H]3[C@@H]1CC[C@@H]2O,inactive
4,O=P1(N(CCCl)CCCl)NCCCO1 (stereo not given),inactive
5,Cc1nnc2n1-c1ccc(Cl)cc1C(c1ccccc1)=NC2,inactive
6,O=C1Nc2ccc(Cl)cc2C(c2ccccc2)=NC1O (stereo not given),inactive
7,CCOC(=O)CC(SP(=S)(OC)OC)C(=O)OCC (stereo not given),inactive
8,CCCCCCCCCC(=O)O[C@H]1CC[C@H]2[C@@H]3CCC4=CC(=O)CC[C@@H]4[C@H]3CC[C@]12C,inactive
9,Nc1ccccc1C(=O)O,inactive
10,Oc1ccc(Cl)cc1,inactive
11,Cc1ncsc1CCCl,inactive
12,CN1C(=O)CCS(=O)(=O)C1c1ccc(Cl)cc1 (stereo not given),inactive
13,NCCc1ccc(O)cc1,inactive
14,C[C@]12CCC(=O)C=C1CC[C@@H]1[C@@H]2CC[C@]2(C)C(=O)CC[C@@H]12,inactive
15,Clc1ccc2c(c1)C(c1ccccc1)=NCc1nncn1-2,inactive
16,O=C1CN=C(c2ccccc2)c2cc([N+](=O)[O-])ccc2N1,inactive
17,NC(=O)CS(=O)C(c1ccccc1)c1ccccc1 (stereo not given),inactive
18,CCC1(c2ccccc2)C(=O)N(COC)C(=O)N(COC)C1=O,inactive
19,Nc1ccc([As](=O)(O)O)cc1,inactive
20,O=c1oc2ccccc2c(O)c1Cc1c(O)c2ccccc2oc1=O,inactive
21,O=C(O)CCCc1ccc(N(CCCl)CCCl)cc1,inactive
22,COc1c2c(cc3c1OCO3)CCN(C)C2,inactive
23,CN1C(=O)NC(=O)C(C)(C2=CCCCC2)C1=O (stereo not given),inactive
24,CN1C[C@H](C(=O)N[C@]2(C)O[C@@]3(O)[C@@H]4CCCN4C(=O)[C@H](Cc4ccccc4)N3C2=O)C=C2c3cccc4[nH]cc(c34)C[C@H]21,13.5 µM (active)
25,CCCCCCC(=O)CCCCCC/C=C/C[C@@H](O)[C@H](O)[C@@](N)(CO)C(=O)O,inactive
26,CC(C)=CC1C(C(=O)OCN2C(=O)C3=C(CCCC3)C2=O)C1(C)C (stereo not given),inactive
27,CN1C(=O)COc2c(C(=O)NC3CN4CCC3CC4)cc(Cl)cc21 (stereo not given),inactive
28,COP(=S)(OC)Oc1ccc(SC)c(C)c1,inactive
29,Nc1nc(N)nc(NC2CC2)n1,inactive
30,O=C(Nc1ccc(Br)cc1)c1cc(Br)cc(Br)c1O,inactive

# System: CP201
# Assay: as above
# Details: P. falciparum in erythrocytes, SYBR Green DNA, 72 h; series mostly up to 28.7 µM
# In short: as §1
row,SMILES,Potency
1,C[C@](O)(CS(=O)(=O)c1ccc(F)cc1)C(=O)Nc1ccc(C#N)c(C(F)(F)F)c1,inactive
2,COP(=S)(OC)SCN1C(=O)c2ccccc2C1=O,inactive
3,C[C@]12CC[C@@H]3c4ccc(OC(=O)N(CCCl)CCCl)cc4CC[C@H]3[C@@H]1CC[C@@H]2O,inactive
4,O=P1(N(CCCl)CCCl)NCCCO1 (stereo not given),inactive
5,Cc1nnc2n1-c1ccc(Cl)cc1C(c1ccccc1)=NC2,inactive
6,O=C1Nc2ccc(Cl)cc2C(c2ccccc2)=NC1O (stereo not given),inactive
7,CCOC(=O)CC(SP(=S)(OC)OC)C(=O)OCC (stereo not given),inactive
8,CCCCCCCCCC(=O)O[C@H]1CC[C@H]2[C@@H]3CCC4=CC(=O)CC[C@@H]4[C@H]3CC[C@]12C,inactive
9,Nc1ccccc1C(=O)O,inactive
10,Oc1ccc(Cl)cc1,inactive
11,Cc1ncsc1CCCl,inactive
12,CN1C(=O)CCS(=O)(=O)C1c1ccc(Cl)cc1 (stereo not given),inactive
13,NCCc1ccc(O)cc1,inactive
14,C[C@]12CCC(=O)C=C1CC[C@@H]1[C@@H]2CC[C@]2(C)C(=O)CC[C@@H]12,inactive
15,Clc1ccc2c(c1)C(c1ccccc1)=NCc1nncn1-2,inactive
16,O=C1CN=C(c2ccccc2)c2cc([N+](=O)[O-])ccc2N1,inactive
17,NC(=O)CS(=O)C(c1ccccc1)c1ccccc1 (stereo not given),inactive
18,CCC1(c2ccccc2)C(=O)N(COC)C(=O)N(COC)C1=O,inactive
19,Nc1ccc([As](=O)(O)O)cc1,inactive
20,O=c1oc2ccccc2c(O)c1Cc1c(O)c2ccccc2oc1=O,inactive
21,O=C(O)CCCc1ccc(N(CCCl)CCCl)cc1,inactive
22,COc1c2c(cc3c1OCO3)CCN(C)C2,inactive
23,CN1C(=O)NC(=O)C(C)(C2=CCCCC2)C1=O (stereo not given),inactive
24,CN1C[C@H](C(=O)N[C@]2(C)O[C@@]3(O)[C@@H]4CCCN4C(=O)[C@H](Cc4ccccc4)N3C2=O)C=C2c3cccc4[nH]cc(c34)C[C@H]21,15.1 µM (active)
25,CCCCCCC(=O)CCCCCC/C=C/C[C@@H](O)[C@H](O)[C@@](N)(CO)C(=O)O,inactive
26,CC(C)=CC1C(C(=O)OCN2C(=O)C3=C(CCCC3)C2=O)C1(C)C (stereo not given),inactive
27,CN1C(=O)COc2c(C(=O)NC3CN4CCC3CC4)cc(Cl)cc21 (stereo not given),inactive
28,COP(=S)(OC)Oc1ccc(SC)c(C)c1,inactive
29,Nc1nc(N)nc(NC2CC2)n1,inactive
30,O=C(Nc1ccc(Br)cc1)c1cc(Br)cc(Br)c1O,inactive

# Reference: PubChem BioAssay (NCATS)
